Data on 8 sequences can be found in PMC7862700, “An all-to-all approach to the identification of sequence-specific readers for epigenetic DNA modifications on cytosine”.

Test in all cases: DAPPL (digital affinity profiling via proximity ligation, sequencing); 10 mM Tris-HCl pH 7.5, 50 mM NaCl, 1 mM DTT, 4% glycerol, room temperature, 30 min; GST-TFs on glutathione beads, 16-mer random dsDNA library, 0.1% formaldehyde crosslink after washing; high values mean tight binding
The target in experiment [1] is T1, FEV (Homo sapiens, UniProt Q99581 1-238).
T1 sequence: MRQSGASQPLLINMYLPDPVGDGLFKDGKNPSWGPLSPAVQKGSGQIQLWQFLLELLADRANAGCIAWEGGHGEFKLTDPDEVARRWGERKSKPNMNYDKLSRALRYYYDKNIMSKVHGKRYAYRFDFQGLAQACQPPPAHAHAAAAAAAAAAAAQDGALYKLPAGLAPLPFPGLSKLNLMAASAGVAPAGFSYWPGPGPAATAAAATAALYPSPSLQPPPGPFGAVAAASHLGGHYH
The following applies: protein: recombinant; tags: N-terminal GST; dsDNA, one strand shown. The procedure, abridged:
(§1)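 Beads coated with glutathione captured GST-fused human transcription factors that had been expressed in yeast, and the factors were then given DNA barcodes and pooled with a tag-only sample. The pools were incubated with 200 nmole of a random double-stranded 16-mer DNA library in Tris/NaCl/DTT/glycerol buffer for 30 min at room temperature, washed, crosslinked with 0.1% formaldehyde and proximity-ligated with BsaI/T4 ligase at 37 °C for 1 h. PCR amplification and Illumina NextSeq500 sequencing came last. Binding signal is each hexamer's read frequency for a factor divided by its frequency for the tag-only sample.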

The target in experiment [2] is ETV5 (Homo sapiens, UniProt P41161 1-510). The conditions noted are these: protein: recombinant; tags: N-terminal GST; dsDNA, one strand shown. The procedure, abridged: as §1
Chain of ETV5 (P41161 whole entry): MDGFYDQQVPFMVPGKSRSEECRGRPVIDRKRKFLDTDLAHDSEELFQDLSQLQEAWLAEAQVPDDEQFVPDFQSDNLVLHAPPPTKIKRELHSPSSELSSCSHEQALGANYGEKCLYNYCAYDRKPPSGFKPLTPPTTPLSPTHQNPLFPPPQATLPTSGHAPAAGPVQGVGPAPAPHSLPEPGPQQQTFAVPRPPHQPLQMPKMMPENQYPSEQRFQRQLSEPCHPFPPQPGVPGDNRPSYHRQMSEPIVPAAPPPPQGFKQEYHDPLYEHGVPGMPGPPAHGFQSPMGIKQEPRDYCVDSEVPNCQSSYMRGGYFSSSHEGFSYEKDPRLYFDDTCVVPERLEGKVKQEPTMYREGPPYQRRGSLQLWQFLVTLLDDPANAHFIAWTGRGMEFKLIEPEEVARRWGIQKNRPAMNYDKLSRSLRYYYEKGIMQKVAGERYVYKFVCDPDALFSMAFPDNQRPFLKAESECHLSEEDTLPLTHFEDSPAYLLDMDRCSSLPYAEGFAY
The target in experiment [3] is HSF1 (Homo sapiens, UniProt Q00613 1-529). The following applies: protein: recombinant; tags: N-terminal GST; chain copies: 3; dsDNA, one strand shown. The procedure, abridged:
as §1

For experiment [4], the target named is T2, SPIC (Homo sapiens, UniProt Q8N5J4 1-248).
T2 sequence: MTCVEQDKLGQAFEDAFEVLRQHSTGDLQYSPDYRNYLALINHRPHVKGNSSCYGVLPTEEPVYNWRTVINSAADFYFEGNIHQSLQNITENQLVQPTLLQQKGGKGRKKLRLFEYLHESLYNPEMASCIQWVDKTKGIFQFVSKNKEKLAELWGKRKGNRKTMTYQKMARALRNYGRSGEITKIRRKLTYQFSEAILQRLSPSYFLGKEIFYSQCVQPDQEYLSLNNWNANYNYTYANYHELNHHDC
The conditions noted are these: protein: recombinant; tags: N-terminal GST; dsDNA, one strand shown. The procedure, abridged:
as §1

Experiment [5] concerns the target ELF4 (Homo sapiens, UniProt Q99607 1-663). The conditions noted are these: protein: recombinant; tags: N-terminal GST; dsDNA, one strand shown. Put shortly:
as §1

Experiment [6] concerns the target T3, ELK4 (Homo sapiens, UniProt P28324-2 1-405).
T3 sequence: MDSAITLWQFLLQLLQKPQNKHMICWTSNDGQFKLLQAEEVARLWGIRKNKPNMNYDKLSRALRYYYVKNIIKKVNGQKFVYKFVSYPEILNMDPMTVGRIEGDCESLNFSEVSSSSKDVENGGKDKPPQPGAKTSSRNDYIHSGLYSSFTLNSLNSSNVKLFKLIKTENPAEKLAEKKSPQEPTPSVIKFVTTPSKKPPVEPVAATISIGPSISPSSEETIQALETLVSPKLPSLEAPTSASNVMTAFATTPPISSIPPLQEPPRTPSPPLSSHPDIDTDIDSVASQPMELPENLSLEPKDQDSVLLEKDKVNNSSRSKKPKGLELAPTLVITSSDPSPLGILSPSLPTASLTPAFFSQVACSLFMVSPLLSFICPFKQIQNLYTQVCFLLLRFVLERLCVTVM
The conditions noted are these: protein: recombinant; tags: N-terminal GST; dsDNA, one strand shown. Put shortly: as §1

The target of experiment [7] is T4, ETV2 (Homo sapiens, UniProt O00321 1-342).
T4 sequence: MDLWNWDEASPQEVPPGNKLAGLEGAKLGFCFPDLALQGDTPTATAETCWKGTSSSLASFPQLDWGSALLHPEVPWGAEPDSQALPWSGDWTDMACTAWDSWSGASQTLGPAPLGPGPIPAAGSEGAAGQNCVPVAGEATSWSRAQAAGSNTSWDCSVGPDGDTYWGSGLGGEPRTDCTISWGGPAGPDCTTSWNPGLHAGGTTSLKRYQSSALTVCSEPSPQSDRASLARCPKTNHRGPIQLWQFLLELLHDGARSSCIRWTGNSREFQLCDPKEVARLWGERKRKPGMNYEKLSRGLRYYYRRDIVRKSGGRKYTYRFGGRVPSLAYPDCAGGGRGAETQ
The conditions noted are these: protein: recombinant; tags: N-terminal GST; dsDNA, one strand shown. The procedure, abridged:
as §1

Experiment [8] has as its target T5, ELF3 (Homo sapiens, UniProt P78545 1-371).
T5 sequence: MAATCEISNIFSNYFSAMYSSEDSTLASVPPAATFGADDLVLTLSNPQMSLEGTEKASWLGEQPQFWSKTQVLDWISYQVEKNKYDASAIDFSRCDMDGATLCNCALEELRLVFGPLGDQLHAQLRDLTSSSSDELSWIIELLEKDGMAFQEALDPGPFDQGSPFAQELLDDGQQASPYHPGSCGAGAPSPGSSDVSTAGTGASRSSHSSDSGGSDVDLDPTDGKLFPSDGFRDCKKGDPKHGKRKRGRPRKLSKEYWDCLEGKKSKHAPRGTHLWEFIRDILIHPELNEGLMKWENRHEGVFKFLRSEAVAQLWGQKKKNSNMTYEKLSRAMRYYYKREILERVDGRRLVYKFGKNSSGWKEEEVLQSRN
The conditions noted are these: protein: recombinant; tags: N-terminal GST; dsDNA, one strand shown. The procedure, abridged:
as §1

Experiment [9] concerns the target CRX (Homo sapiens, UniProt O43186 1-299). The following applies: protein: recombinant; tags: N-terminal GST; dsDNA, one strand shown. The procedure, abridged:
as §1

Experiment [10] addresses ETV1 (Homo sapiens, UniProt P50549 1-477). The following applies: protein: recombinant; tags: N-terminal GST; dsDNA, one strand shown. The procedure, abridged: as §1

Chain of ELF4 (Q99607 whole entry): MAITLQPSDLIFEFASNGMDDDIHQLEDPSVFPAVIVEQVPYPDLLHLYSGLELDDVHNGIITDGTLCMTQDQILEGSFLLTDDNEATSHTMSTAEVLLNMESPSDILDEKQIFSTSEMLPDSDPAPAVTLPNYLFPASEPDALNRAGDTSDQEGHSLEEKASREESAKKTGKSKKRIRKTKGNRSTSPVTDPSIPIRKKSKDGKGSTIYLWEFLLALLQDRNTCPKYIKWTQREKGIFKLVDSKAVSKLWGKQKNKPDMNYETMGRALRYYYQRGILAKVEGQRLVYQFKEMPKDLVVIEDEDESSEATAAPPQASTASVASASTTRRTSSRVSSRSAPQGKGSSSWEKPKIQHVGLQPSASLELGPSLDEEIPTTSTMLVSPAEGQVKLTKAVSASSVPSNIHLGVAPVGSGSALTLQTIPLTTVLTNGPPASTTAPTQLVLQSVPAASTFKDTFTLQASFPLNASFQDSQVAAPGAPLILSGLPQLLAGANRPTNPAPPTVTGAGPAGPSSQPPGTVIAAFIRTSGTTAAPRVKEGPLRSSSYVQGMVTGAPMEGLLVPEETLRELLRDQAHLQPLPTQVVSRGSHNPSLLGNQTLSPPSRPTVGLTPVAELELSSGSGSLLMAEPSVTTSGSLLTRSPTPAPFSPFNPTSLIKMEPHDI
Chain of CRX (O43186 whole entry): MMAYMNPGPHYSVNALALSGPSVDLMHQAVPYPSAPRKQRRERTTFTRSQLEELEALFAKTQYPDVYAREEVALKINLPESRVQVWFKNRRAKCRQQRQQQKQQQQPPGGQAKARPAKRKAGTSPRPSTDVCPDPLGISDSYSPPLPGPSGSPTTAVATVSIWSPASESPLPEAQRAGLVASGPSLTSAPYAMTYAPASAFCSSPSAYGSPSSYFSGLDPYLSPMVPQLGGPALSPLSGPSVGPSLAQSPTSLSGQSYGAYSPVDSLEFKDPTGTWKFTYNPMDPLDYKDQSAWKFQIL
Chain of ETV1 (P50549 whole entry): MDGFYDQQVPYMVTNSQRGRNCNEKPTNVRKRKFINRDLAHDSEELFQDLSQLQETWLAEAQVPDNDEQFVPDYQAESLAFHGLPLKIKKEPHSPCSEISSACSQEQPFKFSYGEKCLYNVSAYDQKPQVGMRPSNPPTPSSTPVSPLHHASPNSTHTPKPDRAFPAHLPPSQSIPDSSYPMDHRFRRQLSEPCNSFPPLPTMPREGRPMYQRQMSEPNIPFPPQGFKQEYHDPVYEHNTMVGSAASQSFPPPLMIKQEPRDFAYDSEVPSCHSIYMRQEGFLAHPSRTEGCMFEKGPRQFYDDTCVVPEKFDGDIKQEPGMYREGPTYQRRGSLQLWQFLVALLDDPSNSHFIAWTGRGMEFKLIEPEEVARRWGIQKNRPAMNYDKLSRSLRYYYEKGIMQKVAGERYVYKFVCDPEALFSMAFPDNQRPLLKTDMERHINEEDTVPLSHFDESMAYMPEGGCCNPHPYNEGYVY
Chain of HSF1 (Q00613 whole entry): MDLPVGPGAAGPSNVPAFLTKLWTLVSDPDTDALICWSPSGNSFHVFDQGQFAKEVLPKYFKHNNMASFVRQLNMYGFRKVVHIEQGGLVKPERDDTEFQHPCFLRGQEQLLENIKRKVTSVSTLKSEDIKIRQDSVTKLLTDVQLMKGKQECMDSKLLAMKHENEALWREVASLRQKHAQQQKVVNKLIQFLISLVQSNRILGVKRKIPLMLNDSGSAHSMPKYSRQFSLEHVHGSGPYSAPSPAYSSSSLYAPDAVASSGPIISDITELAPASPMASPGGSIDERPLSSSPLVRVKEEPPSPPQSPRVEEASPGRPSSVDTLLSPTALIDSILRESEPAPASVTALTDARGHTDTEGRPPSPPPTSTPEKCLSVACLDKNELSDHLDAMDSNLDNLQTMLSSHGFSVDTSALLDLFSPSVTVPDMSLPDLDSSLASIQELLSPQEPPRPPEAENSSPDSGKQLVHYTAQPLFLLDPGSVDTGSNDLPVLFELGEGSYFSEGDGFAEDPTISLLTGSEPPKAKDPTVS

On to CCCGTA, for which the binding signal is 1.16 fold enrichment (6-mer frequency, TF over GST control) in experiment [1]; 1.25 fold enrichment (6-mer frequency, TF over GST control) in experiment [2]; 1.22 fold enrichment (6-mer frequency, TF over GST control) in experiment [3]; 1.31 fold enrichment (6-mer frequency, TF over GST control) in experiment [4]; 1.16 fold enrichment (6-mer frequency, TF over GST control) in [5]; 1.21 fold enrichment (6-mer frequency, TF over GST control) in experiment [6]. The binding signal was 1.3 fold enrichment (6-mer frequency, TF over GST control) in experiment [7]; 1.14 fold enrichment (6-mer frequency, TF over GST control) in experiment [8]; 1.17 fold enrichment (6-mer frequency, TF over GST control) in [9]; 1.16 fold enrichment (6-mer frequency, TF over GST control) in experiment [10].
Take CAACTT: the binding signal in [1] is 1.78 fold enrichment (6-mer frequency, TF over GST control); in experiment [2], 1.58 fold enrichment (6-mer frequency, TF over GST control); in experiment [3] it was 1.22 fold enrichment (6-mer frequency, TF over GST control); in experiment [4], 1.77 fold enrichment (6-mer frequency, TF over GST control); in experiment [5] it was 1.57 fold enrichment (6-mer frequency, TF over GST control); in experiment [6], 1.65 fold enrichment (6-mer frequency, TF over GST control). Besides, the binding signal was 1.4 fold enrichment (6-mer frequency, TF over GST control) in experiment [7]; 1.61 fold enrichment (6-mer frequency, TF over GST control) in experiment [8]; 1.25 fold enrichment (6-mer frequency, TF over GST control) in [9]; 1.54 fold enrichment (6-mer frequency, TF over GST control) in [10].
As for ACATTA, the binding signal in experiment [1] was 1.16 fold enrichment (6-mer frequency, TF over GST control); in experiment [2], 1.12 fold enrichment (6-mer frequency, TF over GST control); in experiment [3], 1.2 fold enrichment (6-mer frequency, TF over GST control); in experiment [4], 1.23 fold enrichment (6-mer frequency, TF over GST control); in experiment [5], 1.2 fold enrichment (6-mer frequency, TF over GST control); in experiment [6], 1.18 fold enrichment (6-mer frequency, TF over GST control). The binding signal in experiment [7] is 1.25 fold enrichment (6-mer frequency, TF over GST control); in experiment [8] it was 1.14 fold enrichment (6-mer frequency, TF over GST control); in [9], 1.38 fold enrichment (6-mer frequency, TF over GST control); in [10], 1.29 fold enrichment (6-mer frequency, TF over GST control).
On to GCTTCT, for which the binding signal in [1] was 1.41 fold enrichment (6-mer frequency, TF over GST control); in experiment [2] it was 1.57 fold enrichment (6-mer frequency, TF over GST control); in experiment [3], 2.32 fold enrichment (6-mer frequency, TF over GST control); in experiment [4] it was 1.48 fold enrichment (6-mer frequency, TF over GST control); in [5] it was 1.6 fold enrichment (6-mer frequency, TF over GST control); in experiment [6] it was 1.4 fold enrichment (6-mer frequency, TF over GST control). In addition, the binding signal in experiment [7] was 1.46 fold enrichment (6-mer frequency, TF over GST control); in experiment [8] it was 1.25 fold enrichment (6-mer frequency, TF over GST control); in experiment [9], 1.81 fold enrichment (6-mer frequency, TF over GST control); in [10], 1.42 fold enrichment (6-mer frequency, TF over GST control).
As for ATTTCA, the binding signal was 1.25 fold enrichment (6-mer frequency, TF over GST control) in experiment [1]; 1.27 fold enrichment (6-mer frequency, TF over GST control) in experiment [2]; 1.26 fold enrichment (6-mer frequency, TF over GST control) in experiment [3]; 1.18 fold enrichment (6-mer frequency, TF over GST control) in experiment [4]; 1.27 fold enrichment (6-mer frequency, TF over GST control) in experiment [5]; 1.27 fold enrichment (6-mer frequency, TF over GST control) in experiment [6]. The binding signal in experiment [7] was 1.28 fold enrichment (6-mer frequency, TF over GST control); in [8] it was 1.16 fold enrichment (6-mer frequency, TF over GST control); in experiment [9] it was 1.22 fold enrichment (6-mer frequency, TF over GST control); in [10] it was 1.25 fold enrichment (6-mer frequency, TF over GST control).
For TATTGG, the binding signal in [1] is 1.14 fold enrichment (6-mer frequency, TF over GST control); in [2], 1.19 fold enrichment (6-mer frequency, TF over GST control); in experiment [3], 1.2 fold enrichment (6-mer frequency, TF over GST control); in experiment [4], 1.19 fold enrichment (6-mer frequency, TF over GST control); in [5] it was 1.21 fold enrichment (6-mer frequency, TF over GST control); in experiment [6], 1.28 fold enrichment (6-mer frequency, TF over GST control). The binding signal was 1.14 fold enrichment (6-mer frequency, TF over GST control) in experiment [7]; 1.24 fold enrichment (6-mer frequency, TF over GST control) in experiment [8]; 1.4 fold enrichment (6-mer frequency, TF over GST control) in experiment [9]; 1.13 fold enrichment (6-mer frequency, TF over GST control) in experiment [10].
With ATATTA, the binding signal was 1.07 fold enrichment (6-mer frequency, TF over GST control) in [1]; 1.14 fold enrichment (6-mer frequency, TF over GST control) in experiment [2]; 1.35 fold enrichment (6-mer frequency, TF over GST control) in [3]; 1.23 fold enrichment (6-mer frequency, TF over GST control) in experiment [4]; 1.13 fold enrichment (6-mer frequency, TF over GST control) in experiment [5]; 1.16 fold enrichment (6-mer frequency, TF over GST control) in [6]. The binding signal in experiment [7] was 1.13 fold enrichment (6-mer frequency, TF over GST control); in [8], 1.21 fold enrichment (6-mer frequency, TF over GST control); in experiment [9] it was 1.8 fold enrichment (6-mer frequency, TF over GST control); in experiment [10], 1.17 fold enrichment (6-mer frequency, TF over GST control).
Take ACGTAT: the binding signal was 1.2 fold enrichment (6-mer frequency, TF over GST control) in experiment [1]; 1.2 fold enrichment (6-mer frequency, TF over GST control) in [2]; 1.09 fold enrichment (6-mer frequency, TF over GST control) in [3]; 1.14 fold enrichment (6-mer frequency, TF over GST control) in [4]; 1.27 fold enrichment (6-mer frequency, TF over GST control) in experiment [5]; 1.16 fold enrichment (6-mer frequency, TF over GST control) in [6]. In addition, the binding signal was 1.24 fold enrichment (6-mer frequency, TF over GST control) in experiment [7]; 1.25 fold enrichment (6-mer frequency, TF over GST control) in experiment [8]; 1.15 fold enrichment (6-mer frequency, TF over GST control) in experiment [9]; 1.32 fold enrichment (6-mer frequency, TF over GST control) in experiment [10].
